Screening data (PubChem BioAssay)
WT yeast gro inh: growth inhibition of WT yeast, mitochondrial fusion screen; mitochondrial fusion phenotypic screen, WT strain; inhibition, % at 10 µM; 2.1% of 190,000 active; AID 1362; in the data active = inhibition above about 58%; tested in S. cerevisiae
Arbovirus anti: blocks arbovirus infection; 0.37% of 200,000 active; AID 1251; inhibition, % at 10 µM; arbovirus infection cell-based antiviral screen; in the data active = inhibition above about 30%
CHOP inhibitor: CHOP inhibition in unfolded protein response; CHO-K1 CHOP-promoter luciferase, tunicamycin-induced, 15-18 h; AID 2732; inhibition, % at 10 µM; 3.8% of 220,000 active;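 active = compounds that reduced the stress-induced luciferase reporter signal by more than about 70% of percent inhibition, limit read from the data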
L major viab: inhibitors of Leishmania major promastigote growth | Leishmania major promastigotes, resazurin fluorescence viability | inhibition, % at 10 µM | 9% of 200,000 active | AID 1063; in the data active = inhibition above about 50%;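 also: promastigotes grown with compound for 44 hours at 28 °C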
Hits are given with their value. Only some compounds are listed: those with a hit (about 12% of all), similar ones and a draw of the others.

Screening Cc1cc(CNC(=S)Nc2cccc(Cl)c2Cl)nn1C returned WT yeast gro inh inactive, Arbovirus anti inactive, CHOP inhibitor inactive and L major viab inactive.
`Clc1cccc(Cl)c1CSc1cc2c(nn1)-c1ccccc1CC2` gave WT yeast gro inh inactive, Arbovirus anti inactive, CHOP inhibitor inactive and L major viab inactive.
For Cc1cc(Oc2ccc(C(C)(C)C)cc2)nc(N2CCOCC2)n1 the results were WT yeast gro inh 75, Arbovirus anti inactive, CHOP inhibitor inactive and L major viab inactive.
COc1ccc(-c2noc(CSc3nnc(Cc4ccccc4)n3-c3cccc(C)c3)n2)cc1OC was read as WT yeast gro inh inactive, Arbovirus anti inactive, CHOP inhibitor inactive and L major viab 54.
`O=C1CN=C(Nc2ccccc2Cl)N1Cc1ccc2c(c1)OCO2` gave WT yeast gro inh inactive, Arbovirus anti inactive, CHOP inhibitor inactive and L major viab inactive.
`COc1ccc2nc(NC(=O)CSc3nc4cccnc4n3C)sc2c1` gave WT yeast gro inh inactive, Arbovirus anti inactive, CHOP inhibitor inactive and L major viab inactive.
`COc1ccc(Oc2coc3cc(OC(=O)c4cccs4)ccc3c2=O)cc1` gave WT yeast gro inh inactive, Arbovirus anti inactive, CHOP inhibitor inactive and L major viab inactive.
CCOC(=O)CNC(c1ccccc1)c1cc(Br)ccc1NC(=O)OCC (stereo not given) was read as WT yeast gro inh inactive, Arbovirus anti inactive, CHOP inhibitor inactive and L major viab 53.9.
Screening CN(c1ccc(OCC(=O)Nc2nc(-c3ccccc3)cs2)cc1)S(=O)(=O)c1ccc(F)cc1 returned WT yeast gro inh inactive, Arbovirus anti inactive, CHOP inhibitor inactive and L major viab 97.2.
`COc1ccc(-c2cc(C(F)F)n3ncc(C(=O)N4CCN(C)CC4)c3n2)cc1` gave WT yeast gro inh inactive, Arbovirus anti inactive, CHOP inhibitor inactive and L major viab 98.
COc1cc(CNCCc2ccccc2)ccc1OCc1ccc(Cl)nc1 was read as WT yeast gro inh inactive, Arbovirus anti inactive, CHOP inhibitor inactive and L major viab 100.
Screening COc1ccc(N2CCN(C(c3nnnn3CCc3ccccc3)C(C)C)CC2)cc1 (stereo not given) returned WT yeast gro inh inactive, Arbovirus anti inactive, CHOP inhibitor inactive and L major viab 89.
Screening O=C(Cc1ccccc1)N/N=C/c1cccc([N+](=O)[O-])c1 returned WT yeast gro inh inactive, Arbovirus anti inactive, CHOP inhibitor inactive and L major viab inactive.
`O=c1cc(-c2cccc([N+](=O)[O-])c2)[nH][nH]1` gave WT yeast gro inh inactive, Arbovirus anti inactive, CHOP inhibitor inactive and L major viab 58.
For COc1ccc(Cl)cc1NC(=O)CCNC(=O)OCc1ccccc1 the results were WT yeast gro inh inactive, Arbovirus anti inactive, CHOP inhibitor inactive and L major viab inactive.
`O=C(CCc1nnc(C2(c3ccc(Cl)cc3)CCC2)o1)NCCCn1cccn1` gave WT yeast gro inh inactive, Arbovirus anti inactive, CHOP inhibitor inactive and L major viab inactive.
Cc1cc(NC(=O)C23CC4CC(C2)CC(n2cnc([N+](=O)[O-])n2)(C4)C3)no1 was read as WT yeast gro inh inactive, Arbovirus anti inactive, CHOP inhibitor inactive and L major viab 50.7.
Screening COc1ccc(C(=O)Nc2ccc(S(=O)(=O)N3CCc4ccccc43)cc2)cc1 returned WT yeast gro inh inactive, Arbovirus anti inactive, CHOP inhibitor inactive and L major viab 54.
`COc1ccc(Cl)cc1NC(=O)c1ccccc1C` gave WT yeast gro inh inactive, Arbovirus anti inactive, CHOP inhibitor inactive and L major viab inactive.
For CCOc1ccc(S(=O)(=O)NC2CCCCCC2)cc1 the results were WT yeast gro inh inactive, Arbovirus anti inactive, CHOP inhibitor inactive and L major viab inactive.
Screening N#Cc1ccc(C(=O)OCC(=O)Nc2ccc(N3CCOCC3)cc2)cc1 returned WT yeast gro inh inactive, Arbovirus anti inactive, CHOP inhibitor inactive and L major viab inactive.
Screening CN(C)C(=O)/C(=C\c1ccc(-c2cccc([N+](=O)[O-])c2)o1)NC(=O)c1ccccc1 returned WT yeast gro inh inactive, Arbovirus anti inactive, CHOP inhibitor inactive and L major viab inactive.
Screening COc1ccccc1N1CCN(c2ccc(-c3ccccc3)nn2)CC1 returned WT yeast gro inh inactive, Arbovirus anti inactive, CHOP inhibitor 79 and L major viab 64.
CCCC(=O)N(c1ccc(C(=O)O)cc1)c1nc(-c2ccccc2)c(C)s1 was read as WT yeast gro inh inactive, Arbovirus anti inactive, CHOP inhibitor inactive and L major viab inactive.
For O=C(CN1CCOCC1)NN=C(c1ccccc1)c1ccccc1 the results were WT yeast gro inh inactive, Arbovirus anti inactive, CHOP inhibitor inactive and L major viab inactive.
For CC(C)(C)c1ccc(N/N=C(\C#N)S(=O)(=O)C(C)(C)C)cc1 the results were WT yeast gro inh inactive, Arbovirus anti 34, CHOP inhibitor inactive and L major viab inactive.
Screening CCOCCCn1c(SC(C(=O)Nc2cc(C)ccc2C)c2ccccc2)nnc1-c1ccc(Cl)cc1 (stereo not given) returned WT yeast gro inh inactive, Arbovirus anti inactive, CHOP inhibitor inactive and L major viab 60.7.
`CCOC(=O)c1c(-c2ccccc2)oc2ccc(OCC)cc12` gave WT yeast gro inh inactive, Arbovirus anti inactive, CHOP inhibitor inactive and L major viab inactive.
Screening O=C(Nc1ncccc1O)c1cccc(S(=O)(=O)N2CCc3ccccc32)c1 returned WT yeast gro inh 69, Arbovirus anti inactive, CHOP inhibitor inactive and L major viab inactive.
For CNCc1ccccc1Sc1ccc(OC)c(OC)c1 the results were WT yeast gro inh inactive, Arbovirus anti inactive, CHOP inhibitor inactive and L major viab inactive.
For C=CCn1c(SCC(=O)NCc2ccccc2)nnc1C1CCCCC1 the results were WT yeast gro inh inactive, Arbovirus anti inactive, CHOP inhibitor inactive and L major viab 77.7.
`CC(C)CCNC(=O)CCCOc1cc(=O)n(C)c2ccccc12` gave WT yeast gro inh 96, Arbovirus anti inactive, CHOP inhibitor inactive and L major viab inactive.
For C/C(=N\NC(=O)COc1ccc(C(C)(C)C)cc1)c1ccccc1 the results were WT yeast gro inh inactive, Arbovirus anti inactive, CHOP inhibitor 81.1 and L major viab inactive.
For COc1ccccc1N1CCN(c2nc(-c3ccccc3)cc(C(F)(F)F)n2)CC1 the results were WT yeast gro inh inactive, Arbovirus anti inactive, CHOP inhibitor inactive and L major viab inactive.
`Cc1ccc2sc(N(CCCN(C)C)C(=O)CN3C(=O)c4ccccc4C3=O)nc2c1C` gave WT yeast gro inh 94, Arbovirus anti inactive, CHOP inhibitor inactive and L major viab inactive.
Screening Cc1ccc(-c2nc(CSCC(=O)NCCCN3CCOCC3)c(C)o2)cc1 returned WT yeast gro inh inactive, Arbovirus anti inactive, CHOP inhibitor inactive and L major viab 53.
